Assay results reported in PubChem BioAssay (EPA / NIEHS).
Values joined by “and” are separate entries in the source; they are usually repeats but may differ in a detail not shown here. Equal entries are not always repeated. A structure can be active in one record and inactive in another. Active and inactive are the calls of the source. Rule for the calls: active = hit-call score of the fitted dose curve at least 0.9, where 1 is the maximum; inactive = score below 0.9.

read-out: Apolipoprotein A-V (APOA5) gene, APOA5 (gene 116519); assay: LTEA_HepaRG_APOA5: Life Technologies and Expression Analysis (LTEA) Assay for Apolipoprotein A-V (APOA5) gene using HepaRG (AID 2283474); details: mRNA level, 48 h; actives raise or lower the signal
Protocol: LTEA_HepaRG is a cell based, multiplexed-readout assay that uses HepaRG, a human liver cell line, with measurements taken at 48 hours after chemical dosing on a 96-well plate.LTEA_HepaRG_APOA5 is one of 102 assay component(s) measured in the LTEA HepaRG cell culture assay. It is a marker of Steatosis.Data from the assay component LTEA_HepaRG_APOA5 was analyzed into 1 endpoint. This assay endpoint, LTEA_HepaRG_APOA5, was analyzed with bidirectional fitting relative to DMSO as the negative control and baseline of activity. Using a type of inducible reporter, measures of mRNA induction for gain or loss-of-signal activity can be used to understand regulation of transcription factor activity. To generalize the intended target to other relatable targets, this assay endpoint is annotated to the apolipoprotein intended target family, where the subfamily is Steatosis.
A total of 1060 chemcials from the ToxCast library were tested in eight-point concentration-response experiments. Cell culture and cytotoxicity assays were conducted at Thermo Fisher Scientific's Custom Services facility (Madison, WI). A single lot of human HepaRG cells (Thermo Fisher Scientific, Frederick, MD) was used for the cell culture experiments. 96-well format collagen type I coated plates of human HepaRG cells were prepared using established methods. Briefly, cryopreserved HepaRG cells were thawed, plated at a density of approximately 100,000 cells/well in HepaRG Thaw, Plate, and General Purpose media (HPRG770, Thermo Fisher Scientific), and incubated for 48 hours. 0.5% DMSO was selected as vehicle control to balance the requisite need of DMSO in HepaRG cultures to maintain differentiation (for example, baseline metabolism, proportions of hepatocytes vs. cholangiocytes), while enabling further hepatic receptor pathway activation (for example, PXR and CAR) in response to chemical exposure. 48 hours after plating, the culture medium was replaced with HepaRG Serum-Free Incudtion Media. Cells were exposed to each test chemical in duplicate and maintained in CO2 incubators for another 48 hours. Chemical plates were thawed to room temperature and 200x concentrations of treatment groups were prepared. 8-point conentration-reponse curves were made with the highest exposure at 100 uM, followed by half-log dilutions, all in 0.5% DMSO. Each test plate contained variouse controls, induction positive controls (1mM phenobarbital), cytotoxicity positive controls ([…] aflatoxin B1), vehicle controls (0.5% DMSO), and total lysis controls (0.5% DMSO). Cell morphology images were taken using an Essen IncuCyte FLR automated microscope, with six 96-well plates imaged in about 24 minutes. Images were captured and exported and JPEG files. Spent culture media was transfered to black-well plates for the LDH assay, and remaining media was sorted at -80 C for later use. Cells were treated with RLT buffer and frozen until shipped for gene expression analysis. Total RNA was isolated from the cell suspension in 75 uL of Buffer RLT (Qiagen, Germantown, MD 20874) by Quintiles/Expression Analysis (Durham, NC) using a custom isolation procedure. Total RNA from each plate well was transferred to a preamplification plate. Fluidigm's 96.96 Dynamic ArrayTM (Fluidigm, Amsterdam, the Netherlands) technology was used for gene expression analyses by quantitative reverse transcription polymerase chain reaction (qRT-PCR, performed by Quintiles/Expression Analysis, Durham, NC)89. Standard TaqManTM Assays (Applied Biosystems/ThermoFisher Scientific, Foster City, CA) were used to assess the expression of 93 genes selected based on their selectivity and sensitivity to important hepatic receptors known to be modulated by environmental chemicals; importance in human hepatocyte functionality; and hepatotoxicity. […]

Compound | outcome | AC50
CC(C)(C)C(O)C(Oc1ccc(Cl)cc1)n1cncn1 (stereo not given) | inactive | 50 µM (active)
Oc1cc(Cl)ccc1Oc1ccc(Cl)cc1Cl | inactive | 51 µM (active) and 81.5 µM (active)
CNC(=O)/C=C(\C)OP(=O)(OC)OC | inactive | –
C#CCN1C(=O)COc2cc(F)c(N3C(=O)C4=C(CCCC4)C3=O)cc21 | – | 23.1 µM (active)
OCCOc1ccccc1 | inactive | –
O=S(=O)(O)C(F)(F)C(F)(F)C(F)(F)C(F)(F)C(F)(F)C(F)(F)C(F)(F)C(F)(F)F | inactive | 34.1 µM (active)
C[C@H]1[C@H](c2ccc(Cl)cc2)SC(=O)N1C(=O)NC1CCCCC1 | – | 36.8 µM (active)
CCC(C)Nc1c([N+](=O)[O-])cc(C(C)(C)C)cc1[N+](=O)[O-] (stereo not given) | inactive | –
CCOC1Oc2ccc(OS(C)(=O)=O)cc2C1(C)C (stereo not given) | – | 77 µM (active)
Clc1ccccc1-c1nnc(-c2ccccc2Cl)nn1 | inactive | –
CC1(C)C(C=C(Cl)Cl)C1C(=O)OC(C#N)c1ccc(F)c(Oc2ccccc2)c1 (stereo not given) | inactive | –
CCc1ccc(C(=O)NN(C(=O)c2cc(C)cc(C)c2)C(C)(C)C)cc1 | inactive | –
CN1CSC(=S)N(C)C1 | inactive | –
CNC(=O)Oc1ccccc1OC(C)C | inactive | –
O=C(O)CCCOc1ccc(Cl)cc1Cl | inactive | –
CC(C)(C)C(O)/C(=C\c1ccc(Cl)cc1Cl)n1cncn1 (stereo not given) | – | 25.3 µM (active)
CC1(c2ccc(Oc3ccccc3)cc2)OC(=O)N(Nc2ccccc2)C1=O (stereo not given) | – | 28.3 µM (active)
CCCN(CCC)c1c([N+](=O)[O-])cc(C(F)(F)F)cc1[N+](=O)[O-] | inactive | –

Compound | outcome | AC50
CCC(C)(C)C(=O)OC1=C(c2ccc(Cl)cc2Cl)C(=O)OC12CCCCC2 | – | 50 µM (active)
COP(=S)(OC)Oc1ccc([N+](=O)[O-])cc1 | inactive | –
ClC1C(Cl)C(Cl)C(Cl)C(Cl)C1Cl (stereo not given) | inactive | –
COP(=S)(OC)Oc1ccc(SC)c(C)c1 | inactive | –
CCC(C)(NC(=O)c1cc(Cl)c(C)c(Cl)c1)C(=O)CCl (stereo not given) | inactive | –
COP(=O)(OC)OC=C(Cl)Cl | inactive | –
CNC(=O)CSP(=S)(OC)OC | inactive | –
N#CN | inactive | –
N#Cc1c(Cl)c(Cl)c(Cl)c(C#N)c1Cl | inactive | –
O=[N+]([O-])/N=C1\NCCN1Cc1ccc(Cl)nc1 | inactive | –
CCCN(CCOc1c(Cl)cc(Cl)cc1Cl)C(=O)n1ccnc1 | – | 39 µM (active)
Oc1ccc(Cl)cc1Cc1ccccc1 | inactive | 79.8 µM (active)
CC(C)OC(=O)Nc1cccc(Cl)c1 | inactive | –
O=C(O)C(F)(F)C(F)(F)C(F)(F)C(F)(F)C(F)(F)C(F)(F)C(F)(F)F | inactive | –
CCOCN(C(=O)CCl)c1c(C)cccc1CC | – | 79.4 µM (active)
CNC(=O)Oc1cccc(N=CN(C)C)c1 | inactive | –
CCN(CC)C(=O)SCc1ccc(Cl)cc1 | inactive | –
COc1nn(CSP(=S)(OC)OC)c(=O)s1 | inactive | –
